Test results from the supplement of paper PMC8975748.
Structures can show the parent of a compound that is named as a salt.

The molecules below were run on Saccharomyces cerevisiae BY4741 SeMeCo community (assay: z-score of subpopulation abundance vs DMSO median, subpopulation auxotrophic for LUM; higher = larger share of this subpopulation than in DMSO controls). Settings: 10 µM; 24 h; SM minimal medium; subpopulation (auxotrophy): LUM.
Procedure, shortened: (§1)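 Cells of a Saccharomyces cerevisiae BY4741 community, carrying four plasmids that each restored one auxotrophy and encoded a distinct fluorescent protein, were pre-grown overnight to OD600 1.0 and diluted to 0.3. A 70 µl volume was added to 384-well plates acoustically predosed with library drugs (10 µM final) and grown 24 h in minimal SM medium. After paraformaldehyde fixation, automated confocal microscopy was used, with single-auxotroph fluorescent strains for thresholds and autofluorescence correction. The abundance of each subpopulation was scored as a z-score against the vehicle-well median.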

| Compound | z-score of subpopulation abundance |
| --- | --- |
| NCC[C@H](O)C(=O)N[C@@H]1C[C@H](N)[C@@H](O[C@H]2O[C@H](CN)[C@@H](O)[C@H](O)[C@H]2O)[C@H](O)[C@H]1O[C@H]1O[C@H](CO)[C@@H](O)[C@H](N)[C@H]1O [Amikacin hydrate] | -0.58 |
| COc1ccc2c3c1O[C@H]1C[C@@H](O)C=C[C@@]31CCN(C)C2 [Galanthamine] | 1.02 |
| CN1CCN(CCCN2c3ccccc3Sc3ccc(C(F)(F)F)cc32)CC1 [Trifluoperazine 2HCl] | 0 |
| C[C@]12CC[C@@H]3c4ccc(OS(=O)(=O)O)cc4CC[C@H]3[C@@H]1CCC2=O [Estropipate] | -0.11 |
| O=C(Cn1ccnc1[N+](=O)[O-])NCc1ccccc1 [Benznidazole] | 0.15 |
| CCN(Cc1ccncc1)C(=O)C(CO)c1ccccc1 (stereo not drawn) [Tropicamide] | 0 |

What follows are molecules tested on Saccharomyces cerevisiae BY4741 SeMeCo community (assay: z-score of subpopulation abundance vs DMSO median, subpopulation auxotrophic for HLUM; higher = larger share of this subpopulation than in DMSO controls). Settings: 10 µM; 24 h; SM minimal medium; subpopulation (auxotrophy): HLUM.
Procedure, shortened: as §1

| Compound | z-score of subpopulation abundance |
| --- | --- |
| CC(C)Cc1ccc(C(C)C(=O)O)cc1 (stereo not drawn) [Ibuprofen] | -0.59 |
| Fc1ccc(C(c2ccc(F)cc2)N2CCN(C/C=C/c3ccccc3)CC2)cc1 [Flunarizine 2HCl] | 1.3 |
| COCCCN1CCC(NC(=O)c2cc(Cl)c(N)c3c2OCC3)CC1 [Prucalopride Succinate] | 2.43 |
| CCCCOc1ccc(CC(=O)NO)cc1 [Bufexamac] | -1.25 |
| NCC[C@H](O)C(=O)N[C@@H]1C[C@H](N)[C@@H](O[C@H]2O[C@H](CN)[C@@H](O)[C@H](O)[C@H]2O)[C@H](O)[C@H]1O[C@H]1O[C@H](CO)[C@@H](O)[C@H](N)[C@H]1O [Amikacin disulfate] | 0.42 |
| O=C(Nc1cc(Cl)cc(Cl)c1O)c1c(O)c(Cl)cc(Cl)c1Cl [Oxyclozanide] | 2.05 |
| CCC(=O)NS(=O)(=O)c1ccc(-c2c(-c3ccccc3)noc2C)cc1 [Parecoxib Sodium] | 0.78 |
| CN(CCN1CCC(OC(=O)Nc2ccccc2-c2ccccc2)CC1)C(=O)c1ccc(CN2CCC(C(N)=O)CC2)cc1 [Revefenacin] | -0.7 |
| Cc1nnc(NS(=O)(=O)c2ccc(N)cc2)s1 [Sulfamethizole] | -0.49 |
| CC1=CC[C@@](O)(C(C)C)CC1 [Terpinen-4-ol] | 0.81 |
| CS(=O)(=O)c1ccc([C@@H](O)[C@@H](CF)NC(=O)C(Cl)Cl)cc1 [Florfenicol] | -0.14 |
| Cn1c([N+](=O)[O-])cnc1COC(N)=O [Ronidazole] | -0.24 |
| CC(=O)OCC(COC(C)=O)OC(C)=O [Triacetin] | -0.48 |
| COc1ccc(Cl)cc1C(=O)NCCc1ccc(S(=O)(=O)NC(=O)NC2CCCCC2)cc1 [Glyburide (Glibenclamide)] | 0.01 |
| O=C(Nc1c(Cl)cncc1Cl)c1ccc(OC(F)F)c(OCC2CC2)c1 [Roflumilast] | -0.84 |
| CN(C)[C@@H](CCOc1cccc2ccccc12)c1ccccc1 [Dapoxetine HCl] | -0.01 |
| CN(C)CCC=C1c2ccccc2C(C)(C)c2ccccc21 [Melitracen hydrochloride] | -0.56 |
| COc1cc(Cc2cnc(N)nc2N)cc(OC)c1OC [Trimethoprim] | -0.22 |
| OCCN1CCN(CCCN2c3ccccc3Sc3ccc(C(F)(F)F)cc32)CC1 [Fluphenazine dihydrochloride] | 0.51 |
| CC(C)c1c(C(=O)Nc2ccccc2)c(-c2ccccc2)c(-c2ccc(F)cc2)n1CC[C@@H](O)C[C@@H](O)CC(=O)O [Atorvastatin] | 0.49 |
| NNc1nncc2ccccc12 [Hydralazine HCl] | -0.64 |
| COCCOC(=O)C1=C(C)NC(C)=C(C(=O)OC(C)C)C1c1cccc([N+](=O)[O-])c1 (stereo not drawn) [Nimodipine] | -0.14 |
| CC(C)n1c(/C=C/C(O)CC(O)CC(=O)O)c(-c2ccc(F)cc2)c2ccccc21 (stereo not drawn) [Fluvastatin Sodium] | 14 |
| Cc1cc(C)nc(NS(=O)(=O)c2ccc(N)cc2)n1 [Sulfamethazine] | 0.42 |
| CC[C@H](C)C(=O)O[C@H]1C[C@@H](C)C=C2C=C[C@H](C)[C@H](CC[C@@H]3C[C@@H](O)CC(=O)O3)[C@H]21 [Lovastatin] | 0.35 |
| CN1[C@@H]2CC[C@H]1C[C@@H](OC(c1ccccc1)c1ccccc1)C2 [Benztropine mesylate] | -0.38 |
| CO/N=C(\C(=O)N[C@@H]1C(=O)N2C(C(=O)O)=C(CSc3nnnn3C)CS[C@H]12)c1csc(N)n1 [Cefmenoxime hydrochloride] | -0.52 |
